In the antibiotic and cytotoxicity screens of Wong et al. (2023) one finds cytotoxicity call data, which are given here for 44 compounds.

The whole screen tested about 39,000 compounds, of which about 3,300 (8.5%) were called active. The list comes from a sample in which actives are over-represented; it also holds similar structures and randomly drawn compounds.

In the experiment the test system is HepG2. Nature of the experiment: cytotoxicity call (relative viability < 0.9). The note with it: 10 µM.
With `O=C(O)COCC(=O)NCc1ccco1`, the cytotoxicity call was “inactive”.
The same measure for `C[C@@H]1CN([C@H](C)CO)C(=O)Cc2cc(NS(=O)(=O)c3cccs3)ccc2O[C@@H]1CN(C)S(=O)(=O)c1ccc(F)cc1`: “inactive”; for `C[C@@H]1CN([C@H](C)CO)C(=O)Cc2cc(NC(=O)Nc3cccc4ccccc34)ccc2O[C@H]1CN(C)Cc1ccc2c(c1)OCO2`: “inactive”; for `CN(C)CC(=O)N1CC(=O)N2[C@H](CO)[C@@H](c3ccc(C#Cc4cccnc4)cc3)[C@@H]2C1`: “inactive”.
Next, `c1cn(-c2ccc(-n3ccnc3)nn2)cn1`: “inactive”.
The same measure for `C[C@@H]1CCCCO[C@@H](CN(C)C(=O)c2ccccc2)[C@H](C)CN([C@H](C)CO)C(=O)c2cc(NC(=O)Nc3ccc(C(F)(F)F)cc3)ccc2O1`: “inactive”; for `C[C@H](CO)N1C[C@H](C)[C@H](CN(C)Cc2ccc(-c3ccccc3)cc2)Oc2c(NS(=O)(=O)c3ccccc3)cccc2C1=O`: “inactive”.
Consider `CC(C)CC#Cc1ccc2c(c1)O[C@H](CN(C)C(=O)Cc1ccncc1)[C@H](C)CN([C@H](C)CO)S2(=O)=O`, for which the cytotoxicity call is “inactive”.
Next, `C[C@@H]1CN([C@H](C)CO)C(=O)Cc2cc(NC(=O)CCN3CCOCC3)ccc2O[C@H]1CN(C)Cc1ccc2c(c1)OCO2`: “inactive”; `Cc1noc(C)c1NC(=O)N(C)C[C@H]1Oc2ccc(NC(=O)c3ccncc3)cc2C(=O)N([C@H](C)CO)C[C@H]1C`: “inactive”; `COc1cc(/C=C/C(=O)C2=C(NCCc3ccccc3)S[C@H](c3ccc(O)c(OC)c3)CC2=O)ccc1O`: “inactive”.
For `CO[C@@H](CN(C)S(=O)(=O)c1cn(C)cn1)[C@@H](C)CN(C(=O)Nc1ccc(C(F)(F)F)cc1)[C@@H](C)CO`, the cytotoxicity call is “inactive”.
Turning to `C[C@H]1CN([C@@H](C)CO)C(=O)c2ccccc2-c2ccccc2CO[C@@H]1CN(C)C(=O)Nc1ccc(F)cc1`, the cytotoxicity call is “inactive”.
Next, `c1cnc2c(SCc3nc4ccccc4s3)cccc2c1`: “active”; `O=C(O)c1cc(O)c2c(c1)C(C1c3cc(C(=O)O)cc(O)c3C(=O)c3c(OC4OC(CO)C(O)C(O)C4O)cccc31)c1cccc(OC3OC(CO)C(O)C(O)C3O)c1C2=O` (centres undefined): “active”.
Next, `C[C@H](CO)N1C[C@H](C)[C@@H](CN(C)Cc2ccc(Oc3ccccc3)cc2)Oc2ccc(NS(=O)(=O)c3ccc(Cl)cc3)cc2CC1=O`: “inactive”; `CC(CCC(=O)O)C1CCC2C3C(O)CC4CC(O)CCC4(C)C3CCC12C` (centres undefined): “inactive”; `C[C@H]1CN([C@@H](C)CO)C(=O)c2cc(NC(=O)Cn3cnnn3)ccc2O[C@H]1CN(C)Cc1ccccc1`: “inactive”.
As for `C[C@@H]1CN([C@@H](C)CO)C(=O)c2cc(NC(=O)Nc3ccc(C(F)(F)F)cc3)ccc2O[C@@H](C)CCCCO[C@H]1CN(C)Cc1ccc(C(F)(F)F)cc1`, the cytotoxicity call is “active”.
Next, `O=C(Nc1ccccc1)C1=C[C@H](c2ccc3c(c2)Cc2ccccc2-3)C[C@H](OCc2ccc(CO)cc2)O1`: “inactive”.
`COc1ccc(S(=O)(=O)Nc2cccc3c2O[C@H](CN(C)C(=O)Nc2c(C)noc2C)[C@H](C)CN([C@H](C)CO)C3=O)cc1`: the cytotoxicity call is “inactive”.
With `C[C@@H]1CN([C@@H](C)CO)C(=O)c2cccc(NC(=O)C3CCOCC3)c2O[C@@H]1CN(C)S(=O)(=O)c1ccc(F)cc1`, the cytotoxicity call was “inactive”.
The same measure for `COc1ccc(S(=O)(=O)Nc2ccc3c(c2)CC(=O)N([C@@H](C)CO)C[C@H](C)[C@H](CN(C)S(=O)(=O)c2ccccc2)O3)cc1`: “inactive”.
The same measure for `CC(C)NC(=O)Nc1ccc2c(c1)CC(=O)N([C@H](C)CO)C[C@H](C)[C@@H](CN(C)Cc1ccc(Oc3ccccc3)cc1)O2`: “inactive”; for `C[C@H](CO)N1C[C@H](C)[C@H](CN(C)Cc2ccc(Oc3ccccc3)cc2)Oc2c(NS(=O)(=O)c3cccs3)cccc2C1=O`: “inactive”; for `COc1cc(N)ccn1`: “active”.
The same measure for `C[C@@H]1CN([C@H](C)CO)C(=O)c2cc(NS(=O)(=O)c3ccc(Cl)cc3)ccc2O[C@@H](C)CCCCO[C@@H]1CN(C)CC1CCCCC1`: “active”.
In the case of `C[C@@H]1CCCCO[C@@H](CN(C)CC2CCCCC2)[C@@H](C)CN([C@H](C)CO)C(=O)c2cc(NC(=O)Nc3cccc4ccccc34)ccc2O1`, the cytotoxicity call was “active”.
The same measure for `NC(=O)NCc1ccccn1`: “inactive”; for `COCc1cn(CC[C@H]2CC[C@@H](NC(=O)CCN3CCCCC3)[C@@H](CO)O2)nn1`: “inactive”; for `C[C@@H]1CN([C@H](C)CO)C(=O)c2ccccc2-c2ccccc2CO[C@@H]1CN(C)C(=O)Nc1ccc(-c2ccccc2)cc1`: “inactive”.
For the compound `COc1ccc(NC(=O)Nc2ccc3c(c2)C(=O)N([C@@H](C)CO)C[C@H](C)[C@@H](CN(C)Cc2ccc(Oc4ccccc4)cc2)O3)cc1`, the cytotoxicity call is “inactive”.
The same measure for `COc1ccc(S(=O)(=O)N(C)C[C@@H]2OCCCC[C@@H](C)Oc3ccc(NS(C)(=O)=O)cc3C(=O)N([C@@H](C)CO)C[C@H]2C)cc1`: “inactive”; for `CC(O)C1C(=O)N2C(C(=O)O)=C(SC3CNC(C(=O)N(C)C)C3)C(C)C12` (centres undefined): “inactive”; for `COc1ccc(S(=O)(=O)Nc2ccc3c(c2)C(=O)N([C@@H](C)CO)C[C@@H](C)[C@@H](CN(C)Cc2ccc(C(=O)O)cc2)OCCCC[C@@H](C)O3)cc1`: “inactive”.
On to `C[C@@H]1CCCCO[C@@H](CN(C)C(=O)c2ccccc2)[C@H](C)CN([C@@H](C)CO)C(=O)c2cc(NC(=O)c3ccccc3)ccc2O1`, for which the cytotoxicity call is “inactive”.
On to `C[C@H]1CN([C@@H](C)CO)C(=O)c2cc(C#CCN(C)C)cnc2O[C@H]1CN(C)C(=O)c1ccc2c(c1)OCO2`, for which the cytotoxicity call is “inactive”.
On to `Cc1ccc(S(=O)(=O)Nc2ccc3c(c2)C(=O)N([C@H](C)CO)C[C@H](C)[C@@H](CN(C)Cc2ccc(-c4ccccc4)cc2)O3)cc1`, for which the cytotoxicity call was “inactive”.
Next, `C[C@H]1CN([C@@H](C)CO)S(=O)(=O)c2ccc(-c3cccnc3)cc2O[C@H]1CN(C)C(=O)c1ccc2c(c1)OCO2`: “inactive”; `CC(C)NC(=O)Nc1ccc2c(c1)CC(=O)N([C@H](C)CO)C[C@H](C)[C@H](CN(C)S(=O)(=O)c1ccccc1)O2`: “inactive”.
Next, `Cc1ccc(S(=O)(=O)Nc2ccc3c(c2)CC(=O)N([C@H](C)CO)C[C@@H](C)[C@@H](CN(C)Cc2ccc(-c4ccccc4)cc2)O3)cc1`: “active”; `COC(=O)c1c(CC[C@@H](CO)NC(=O)N[C@H](Cc2ccccc2)Cn2cc(-c3ccccc3N)nn2)oc(C(C)=O)c1C(=O)OC`: “inactive”; `CNC[C@@H]1OCCCC[C@@H](C)Oc2ccc(NC(=O)c3ccncc3)cc2C(=O)N([C@H](C)CO)C[C@@H]1C`: “inactive”.
The same measure for `CN(C)CCCCNC(=O)[C@@H]1C[C@@H]2C(=O)N[C@@H](CCCCN(C)C)C(=O)N2[C@@H]1c1cccc(OCCO)c1`: “inactive”.
